Measurements from PubChem BioAssay (Tox21).
“And” between values parts separate entries of the source, which are not always exact repeats. Equal entries are not always repeated. Values without a mark were called inactive. Records with an inconclusive call do not appear. Entries that show only a call come without a potency. The source made the active and inactive calls. Unless noted, calls come from the whole dose curve; as a rule, active = well fitted curve in the direction sought with a large enough effect in the repeat runs; inconclusive = weak or mixed curves; inactive = no such curve, though single readings can be large; an effect the other way counts as inactive or inconclusive.

What was measured:
[1] = target: Acetylcholinesterase (Homo sapiens) (UniProt P22303); experiment: Acetylcholinesterase (AChE) small molecule antagonists: fluorescence cell-based qHTS assay (AID 1347398; calls by dose curve; note: nearly all actives have a fitted effect of over 50% in size; note: potency is the fitted concentration of half-maximal effect); settings: Potency: AChE activity
Outline: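 Thiocholine generated from acetylthiocholine by SH-SY5Y cell AChE is detected with Thiolite Green (Ex/Em 490/520 nm) after 40 min at room temperature, following 30 min compound pretreatment at 37 C.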

[2] = target: Acetylcholinesterase (Homo sapiens) (UniProt P22303); experiment: Acetylcholinesterase (AChE) small molecule antagonists: enzyme-based qHTS assay with human liver microsomes (AID 1347399; calls by dose curve; note: nearly all actives have a fitted effect of over 60% in size; note: potency is the fitted concentration of half-maximal effect); settings: Potency: qHTS inhibition
Outline: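 Recombinant human AChE (50 mU/mL in the enzyme mix) and human liver microsomes (0.25 mg/mL final) were preincubated with compound and NADPH (0.25 mg/mL final) for 30 min at 37 C. Acetylthiocholine/DTNB was then added; thiocholine was read colorimetrically after 10 min at room temperature.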

[3] = target: Cytochrome P450 2D6 (Homo sapiens) (UniProt P10635); experiment: Cytochrome P450 Family 2 Subfamily D Member 6 (CYP2D6) small molecule antagonists: luciferase reporter qHTS assay (AID 1671196); note: nearly all actives have a fitted effect of over 50% in size; note: potency is the fitted concentration of half-maximal effect
Outline: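 Read-out is luminescence from luciferin formed by CYP2D6 turnover of a proluciferin substrate, recorded as relative luminescence units. Reactions ran 1 h at room temperature after NADPH regeneration solution was added.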

[4] = target: Cytochrome P450 2C19 (Homo sapiens) (UniProt P33261); experiment: Cytochrome P450 Family 2 Subfamily C Member 19 (CYP2C19) small molecule antagonists: luciferase reporter qHTS assay (AID 1671197); note: nearly all actives have a fitted effect of over 65% in size; note: potency is the fitted concentration of half-maximal effect
Outline: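 CYP2C19 P450-Glo, 1536-well qHTS. Cpd + enzyme/proluciferin substrate 10 min RT; + NADPH regen, 37C 1 h; stop with luciferin detection reagent, 20 min RT, luminescence (RLU). Pos ctrl ketoconazole.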

[5] = target: Cytochrome P450 2C9 (Homo sapiens) (UniProt P11712); experiment: Cytochrome P450 Family 2 Subfamily C Member 9 (CYP2C9) small molecule antagonists: luciferase reporter qHTS assay (AID 1671198); note: nearly all actives have a fitted effect of over 50% in size; note: potency is the fitted concentration of half-maximal effect
Outline: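 CYP2C9 activity was measured with a P450-Glo proluciferin substrate. Enzyme–substrate mix was held with compound for 10 min at room temperature, then NADPH regeneration solution was added for 1 h at 37C. Luciferin product was read as luminescence.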

[6] = target: Cytochrome P450 3A4 (Homo sapiens) (UniProt P08684); experiment: Cytochrome P450 Family 3 Subfamily A Member 4 (CYP3A4) small molecule antagonists: luciferase reporter qHTS assay (AID 1671201); note: series mostly up to about 120 µM; nearly all actives have a fitted effect of over 50% in size
Outline: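 CYP3A4 activity was followed with a P450-Glo proluciferin substrate. Test compounds in DMSO were preincubated 10 min; NADPH regeneration then ran 1 h, and light output was read 20 min after detection reagent.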

[7] = target: Voltage-gated inwardly rectifying potassium channel KCNH2 (Homo sapiens) (UniProt Q12809); experiment: Human Ether-a-go-go-Related Gene (hERG) channel small molecule antagonists: fluorescence cell-based qHTS assay (AID 1671200)
Outline: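 In this thallium-flux screen, overnight-cultured U2OS cells bearing the channel are dye-loaded in darkness for an hour, rested 10 min at room temperature, and then monitored kinetically at 480/540 nm for two minutes post-stimulus.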

[8] = target: Cytochrome P450 1A2 (Homo sapiens) (UniProt P05177); experiment: Cytochrome P450 Family 1 Subfamily A Member 2 (CYP1A2) small molecule antagonists: luciferase reporter qHTS assay (AID 1671199); note: nearly all actives have a fitted effect of over 50% in size; note: potency is the fitted concentration of half-maximal effect
Outline: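 P450-Glo CYP1A2, 1536-well qHTS: enzyme/proluciferin substrate + cpd (DMSO), 10 min RT; NADPH regen, 1 h RT; detection reagent, 20 min; luminescence, RLU.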

Sequence of Cytochrome P450 2C9 (Homo sapiens) (P11712 whole entry, looked up): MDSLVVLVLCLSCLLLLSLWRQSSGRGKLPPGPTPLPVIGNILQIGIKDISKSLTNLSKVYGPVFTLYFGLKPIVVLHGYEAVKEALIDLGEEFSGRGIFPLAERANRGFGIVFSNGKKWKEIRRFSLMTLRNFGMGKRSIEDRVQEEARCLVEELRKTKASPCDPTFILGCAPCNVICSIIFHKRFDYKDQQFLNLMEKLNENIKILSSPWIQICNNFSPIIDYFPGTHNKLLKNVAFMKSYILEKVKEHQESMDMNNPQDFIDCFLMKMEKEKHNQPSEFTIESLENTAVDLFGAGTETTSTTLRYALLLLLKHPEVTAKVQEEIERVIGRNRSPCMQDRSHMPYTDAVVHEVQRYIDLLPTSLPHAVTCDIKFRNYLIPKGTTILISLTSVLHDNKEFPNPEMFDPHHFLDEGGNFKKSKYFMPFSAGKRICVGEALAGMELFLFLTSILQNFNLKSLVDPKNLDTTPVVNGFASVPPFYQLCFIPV
Sequence of Cytochrome P450 1A2 (Homo sapiens) (P05177 whole entry, looked up): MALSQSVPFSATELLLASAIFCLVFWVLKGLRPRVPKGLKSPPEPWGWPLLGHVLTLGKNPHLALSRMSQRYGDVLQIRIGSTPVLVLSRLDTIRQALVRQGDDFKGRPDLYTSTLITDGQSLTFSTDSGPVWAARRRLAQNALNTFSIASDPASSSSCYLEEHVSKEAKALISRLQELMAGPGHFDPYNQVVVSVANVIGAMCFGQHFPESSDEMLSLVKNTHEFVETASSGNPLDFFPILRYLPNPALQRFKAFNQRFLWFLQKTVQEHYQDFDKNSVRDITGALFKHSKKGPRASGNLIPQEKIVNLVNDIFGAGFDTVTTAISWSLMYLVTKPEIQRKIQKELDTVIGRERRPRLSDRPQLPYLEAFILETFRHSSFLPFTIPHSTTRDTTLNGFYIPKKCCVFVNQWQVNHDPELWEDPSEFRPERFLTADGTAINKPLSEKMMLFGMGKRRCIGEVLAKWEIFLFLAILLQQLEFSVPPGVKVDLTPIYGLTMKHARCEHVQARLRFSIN
Sequence of Voltage-gated inwardly rectifying potassium channel KCNH2 (Homo sapiens) (Q12809 whole entry, looked up): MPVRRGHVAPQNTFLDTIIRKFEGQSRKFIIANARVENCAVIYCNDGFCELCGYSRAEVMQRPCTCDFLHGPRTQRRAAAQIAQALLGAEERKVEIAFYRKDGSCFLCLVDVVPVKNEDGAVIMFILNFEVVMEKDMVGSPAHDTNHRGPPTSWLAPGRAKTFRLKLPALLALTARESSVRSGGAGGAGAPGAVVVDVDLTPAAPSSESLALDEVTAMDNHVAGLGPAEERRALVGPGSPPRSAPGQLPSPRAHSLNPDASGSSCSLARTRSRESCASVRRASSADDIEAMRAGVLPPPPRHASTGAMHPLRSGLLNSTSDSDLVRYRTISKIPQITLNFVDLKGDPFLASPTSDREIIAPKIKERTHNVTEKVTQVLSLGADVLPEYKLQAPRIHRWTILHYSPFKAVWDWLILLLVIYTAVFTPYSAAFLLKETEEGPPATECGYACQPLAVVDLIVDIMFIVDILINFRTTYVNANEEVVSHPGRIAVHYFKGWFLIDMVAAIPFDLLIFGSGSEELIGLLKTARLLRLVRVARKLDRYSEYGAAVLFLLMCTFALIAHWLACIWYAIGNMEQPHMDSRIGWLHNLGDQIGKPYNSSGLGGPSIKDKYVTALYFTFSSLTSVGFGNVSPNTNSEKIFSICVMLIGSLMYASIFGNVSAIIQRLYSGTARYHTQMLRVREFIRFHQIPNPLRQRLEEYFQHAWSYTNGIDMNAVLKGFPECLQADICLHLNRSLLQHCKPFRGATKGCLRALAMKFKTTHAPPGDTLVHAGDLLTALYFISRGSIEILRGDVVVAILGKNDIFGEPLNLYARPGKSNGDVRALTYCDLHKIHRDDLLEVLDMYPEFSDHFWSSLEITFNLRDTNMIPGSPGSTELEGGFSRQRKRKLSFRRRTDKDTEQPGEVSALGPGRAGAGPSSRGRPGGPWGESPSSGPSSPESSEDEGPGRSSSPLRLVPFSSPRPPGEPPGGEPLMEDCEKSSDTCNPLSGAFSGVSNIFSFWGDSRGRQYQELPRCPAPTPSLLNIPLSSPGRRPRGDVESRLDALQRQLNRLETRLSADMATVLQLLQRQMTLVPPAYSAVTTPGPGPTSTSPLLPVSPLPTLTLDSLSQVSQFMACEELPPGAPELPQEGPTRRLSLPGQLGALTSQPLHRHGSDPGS
Sequence of Cytochrome P450 2C19 (Homo sapiens) (P33261 whole entry, looked up): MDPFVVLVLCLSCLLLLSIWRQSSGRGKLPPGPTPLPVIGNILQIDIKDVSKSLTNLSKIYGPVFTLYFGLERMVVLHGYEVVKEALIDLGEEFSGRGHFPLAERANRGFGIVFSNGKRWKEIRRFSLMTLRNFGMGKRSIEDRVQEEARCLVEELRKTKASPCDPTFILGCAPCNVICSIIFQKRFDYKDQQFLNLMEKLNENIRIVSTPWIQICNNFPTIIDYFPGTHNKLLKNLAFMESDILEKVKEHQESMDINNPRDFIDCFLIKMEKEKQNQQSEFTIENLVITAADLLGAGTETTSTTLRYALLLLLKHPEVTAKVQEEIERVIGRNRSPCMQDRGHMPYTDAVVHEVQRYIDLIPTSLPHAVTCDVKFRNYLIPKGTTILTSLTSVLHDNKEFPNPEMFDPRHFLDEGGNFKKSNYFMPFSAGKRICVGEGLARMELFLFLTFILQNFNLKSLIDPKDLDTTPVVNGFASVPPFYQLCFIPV
Sequence of Acetylcholinesterase (Homo sapiens) (P22303 whole entry, looked up): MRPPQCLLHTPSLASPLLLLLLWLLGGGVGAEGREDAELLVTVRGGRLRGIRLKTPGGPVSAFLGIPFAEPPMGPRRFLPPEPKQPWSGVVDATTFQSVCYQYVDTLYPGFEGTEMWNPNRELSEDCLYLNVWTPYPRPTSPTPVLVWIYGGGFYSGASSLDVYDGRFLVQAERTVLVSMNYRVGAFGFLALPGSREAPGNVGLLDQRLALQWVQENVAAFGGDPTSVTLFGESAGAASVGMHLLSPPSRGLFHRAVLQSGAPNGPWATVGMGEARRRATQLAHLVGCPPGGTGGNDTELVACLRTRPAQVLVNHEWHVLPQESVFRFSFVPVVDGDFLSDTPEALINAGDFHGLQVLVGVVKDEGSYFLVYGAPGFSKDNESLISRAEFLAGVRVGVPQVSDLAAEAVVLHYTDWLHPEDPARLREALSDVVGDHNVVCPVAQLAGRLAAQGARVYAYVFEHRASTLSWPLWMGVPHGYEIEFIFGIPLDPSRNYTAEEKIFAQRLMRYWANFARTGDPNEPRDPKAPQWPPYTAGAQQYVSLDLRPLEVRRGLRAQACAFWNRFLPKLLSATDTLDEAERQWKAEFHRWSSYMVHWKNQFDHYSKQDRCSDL
Sequence of Cytochrome P450 3A4 (Homo sapiens) (P08684 whole entry, looked up): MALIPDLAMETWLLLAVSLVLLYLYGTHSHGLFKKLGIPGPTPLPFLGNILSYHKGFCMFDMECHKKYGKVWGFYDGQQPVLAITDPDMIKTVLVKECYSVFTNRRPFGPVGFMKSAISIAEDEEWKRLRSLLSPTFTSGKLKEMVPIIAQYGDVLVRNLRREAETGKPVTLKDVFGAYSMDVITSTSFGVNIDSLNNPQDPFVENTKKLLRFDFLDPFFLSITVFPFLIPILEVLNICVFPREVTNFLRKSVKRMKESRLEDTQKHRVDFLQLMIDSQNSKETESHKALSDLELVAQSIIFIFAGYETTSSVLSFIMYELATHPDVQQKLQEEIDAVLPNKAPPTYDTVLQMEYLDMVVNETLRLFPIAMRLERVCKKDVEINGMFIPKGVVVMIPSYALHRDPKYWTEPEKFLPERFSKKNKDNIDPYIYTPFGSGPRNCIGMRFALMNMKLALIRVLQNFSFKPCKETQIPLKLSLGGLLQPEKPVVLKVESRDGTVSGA
Sequence of Cytochrome P450 2D6 (Homo sapiens) (P10635 whole entry, looked up): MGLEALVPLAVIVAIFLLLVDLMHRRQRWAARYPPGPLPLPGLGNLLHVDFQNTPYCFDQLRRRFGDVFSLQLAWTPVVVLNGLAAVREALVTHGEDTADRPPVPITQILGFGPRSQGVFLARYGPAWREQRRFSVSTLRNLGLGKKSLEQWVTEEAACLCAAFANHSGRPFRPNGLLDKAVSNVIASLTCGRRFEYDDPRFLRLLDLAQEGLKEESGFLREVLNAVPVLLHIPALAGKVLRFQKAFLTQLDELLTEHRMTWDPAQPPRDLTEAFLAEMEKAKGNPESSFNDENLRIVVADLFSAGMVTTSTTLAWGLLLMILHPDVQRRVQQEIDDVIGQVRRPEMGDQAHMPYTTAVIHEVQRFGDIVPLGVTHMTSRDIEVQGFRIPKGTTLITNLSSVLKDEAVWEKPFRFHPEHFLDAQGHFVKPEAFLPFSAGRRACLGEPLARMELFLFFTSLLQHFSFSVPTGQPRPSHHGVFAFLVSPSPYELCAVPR

SMILES	Potency [1]	Potency [2]	Potency [3]	Potency [4]	Potency [5]	Potency [6]	Potency [7]	Potency [8]
Cc1c(F)c(F)c(COC(=O)C2C(/C=C(\Cl)C(F)(F)F)C2(C)C)c(F)c1F (centres undefined)	inactive	inactive	inactive	35.6 µM (active)	22.4 µM (active)	inactive	–	–
CCCC(=O)Cl	inactive	inactive	inactive	inactive	inactive	inactive	inactive	–
CCCCCCCCOC(=O)c1ccc(C(=O)OCCCCCCCC)c(C(=O)OCCCCCCCC)c1	inactive	inactive	inactive	80.6 µM (active)	–	inactive	inactive	inactive
C=CCCl	inactive	inactive	inactive	inactive	inactive	inactive	inactive	–
O=NN1CCCCCC1	inactive	inactive	inactive	inactive	inactive	inactive	inactive	–
O=C(CBr)c1ccccc1	inactive	inactive	2.53 µM (active)	56.7 µM (active)	–	inactive	inactive	63.7 µM (active)
CC1Sc2c(C(=O)O)c(=O)c3cc(F)c(N4CCNCC4)cc3n21 (centres undefined)	inactive	inactive	inactive	inactive	–	inactive	inactive	inactive
C(=NC1CCCCC1)=NC1CCCCC1	inactive	inactive	63.3 µM (active)	–	inactive	inactive	inactive	inactive
Cn1cc[n+](C)c1 (tested in a mixture with another compound)	inactive	inactive	inactive	–	inactive	–	inactive	inactive
C=C(C#N)CCC#N	inactive	inactive	inactive	inactive	inactive	inactive	inactive	–
Nc1nc(N)nc(N)n1	inactive	inactive	inactive	–	inactive	inactive	inactive	31.8 µM (active)
CC1C(=O)C[C@]2(C(C)C)C[C@H]12 (some centres undefined)	inactive	inactive	34.5 µM (active)	34.5 µM (active)	–	inactive	inactive	–
COC1=CC(=O)O[C@@H](CCc2ccccc2)C1	inactive	inactive	inactive	5.87 µM (active)	33 µM (active)	inactive	inactive	–
NS(=O)(=O)C(F)(F)C(F)(F)C(F)(F)C(F)(F)C(F)(F)C(F)(F)C(F)(F)C(F)(F)F	inactive	inactive	inactive	–	0.633 µM (active)	inactive	inactive	inactive
O=C(CBr)Nc1ccc(Cl)cc1C(=O)c1ccccc1F	inactive	inactive	inactive	1.95 µM (active)	–	inactive	inactive	13.8 µM (active)
CC(=O)NC1CCSC1=O (centres undefined)	inactive	inactive	inactive	inactive	–	inactive	inactive	inactive
Brc1ccc(Oc2ccccc2)cc1	inactive	inactive	inactive	81.7 µM (active) and 31.7 µM (active)	–	inactive	inactive	25.2 µM (active)
O=C(O)C1(c2ccc3c(c2)OC[C@H](Cc2ccc(-c4ccccc4)cc2)[C@H]3O)CCCC1	inactive	inactive	inactive	–	71 µM (active)	inactive	inactive	inactive
Cc1ccc(N)cc1C	inactive	inactive	5.07 µM (active)	28.5 µM (active)	–	–	inactive	4.52 µM (active)
CC(C)O.CC(C)O.OCCN(CCO)CCO.OCCN(CCO)CCO.[Ti]	inactive	inactive	inactive	inactive	–	inactive	inactive	inactive
C=CC(=O)OC(C)(C)C	inactive	inactive	inactive	30.6 µM (active)	–	–	inactive	2.43 µM (active)
COC(=O)C(Br)CBr (centres undefined)	inactive	inactive	inactive	–	inactive	–	inactive	35.6 µM (active)
Clc1cc(Cl)c(Cl)c(Cl)c1	inactive	inactive	inactive	inactive	inactive	inactive	inactive	–
CCCCN=C=O	inactive	inactive	inactive	35.2 µM (active)	inactive	inactive	inactive	–
c1ccc(C2CC2)c(OCC2=NCCN2)c1	inactive	inactive	4.36 µM (active)	inactive	inactive	inactive	inactive	–
ClCCCCBr	inactive	inactive	–	inactive	inactive	inactive	inactive	inactive
CCOP(=O)(OCC)SCCSCC	3.03 µM (active) and 10 µM (active)	17 µM (active) and 35.6 µM (active)	–	21.4 µM (active) and 35.6 µM (active)	inactive	inactive	inactive	34 µM (active)
CC[C@H]1C[C@H]2[C@@H]3CCC4=CC(=O)CC[C@@H]4[C@H]3CC[C@]2(C)[C@H]1O	inactive	inactive	inactive	–	–	inactive	inactive	inactive
